Inconclusive results are not listed. A call without a number means that no potency is given here. Activity calls are given as the source filed them. Calls follow the shape of the dose curve; as a rule, active = well fitted cell-killing curve with a large enough effect in the repeat runs; inconclusive = weak or mixed curves, or effect the other way; inactive = flat fitted curve, though single readings scatter.
Assay: qHTS assay to identify small molecule antagonists of the estrogen receptor alpha (ER-alpha) signaling pathway using the BG1 cell line in the presence of 0.1 nM 17-beta-estradiol - cell viability counter screen (AID 1259241); also: nearly all actives have a fitted effect of over 40% in size
Settings: VM7Luc4E2 (BG1) viability, CellTiter-Fluor protease, 22 h, 0.1 nM estradiol agonist added; series mostly up to 92.4 µM
Excerpt: National Center for Advancing Translational Sciences [NCATS]
NIH Chemical Genomics Center [NCGC]
U.S. Environmental Protection Agency [EPA]
National Institutes of Environmental Health Sciences [NIEHS]
National Toxicology Program [NTP]
U.S. Food and Drug Administration [FDA]
Estrogen receptor (ER), a member of the nuclear hormone receptor plays an important role in development, metabolic homeostasis and reproduction. Two subtypes of ER, ER-alpha and ER-beta, have similar expression patterns with some uniqueness in both types. Endocrine disrupting chemicals (EDCs) and their interactions with steroid hormone receptors like ER causes disruption of normal endocrine function. Therefore, it is important to understand the effect of environmental chemicals in ER signaling pathway. For identifying ER antagonists, VM7Luc4E2 cell line was used to screen against Tox21 compound libraries.
VM7Luc4E2 cell line (provided by Denison MS, University of California) endogenously express full-length ER-alpha and is stably transfected with a plasmid containing four estrogen responsive elements (ERE) upstream of a luciferase reporter gene. The current screening for identification of ER-alpha inhibitors against Tox21 compound libraries used lower concentration (0.1 nM) of 17beta-Estradiol as a stimulator. The cytotoxicity of the Tox21 compound libraries against VM7Luc4E2 cell line was tested by measuring live-cell protease activity using CellTiter-Fluor assay in the same wells.
Tox21 Assay Protocol Summary:
VM7Luc4E2 cells were cultured in phenol red free assay medium containing 10% charcoal stripped FBS for 5 days prior to the assay. The cells were dispensed at 4,000 cells/well in 4 uL of assay medium into white wall/solid-bottom 1536-well plates (Corning Life Sciences, Corning, NY) using a Multidrop Combi (ThermoFisher Scientific, Waltham, MA) dispenser. After the assay plates were incubated at 37C and 5% CO2 for 24 hr, 23 nL of compounds dissolved in DMSO, positive controls or DMSO only was transferred to the assay plates by a Pintool station (Kalypsys, San Diego, CA). The transfer of compounds was followed by the addition of 1 uL of 0.1 nM (final concentration) agonist (17beta-Estradiol)/assay medium using a Flying Reagent Dispenser (FRD, Aurora Discovery, San Diego, CA). The plates were incubated at 37C and 5% CO2 for 22 hr. For cytotoxicity assay, 1 uL of CellTiter-Fluor reagent (Promega Corporation, Madison, WI) was added to each well using the FRD and after 30 min incubation at 37C and 5% CO2, The fluorescence intensity was measured using ViewLux plate reader (PerkinElmer, Shelton, CT).
Potency is read from the fitted curve at half-maximal effect.

**Q.** With `Cc1cc(O)cc(C)c1Cl` as the compound, how does the Potency read?
**A.** The Potency was “inactive”.

**Q.** Which Potency does the source give for `CCCCCCC(C)(C)S` here?
**A.** Its Potency is “inactive”.

**Q.** For `c1ccc2[nH]cnc2c1`, which Potency is on record?
**A.** Its Potency is “inactive”.

**Q.** For `CC#C[C@]1(O)CC[C@H]2[C@@H]3CCC4=CC(=O)CCC4=C3[C@@H](c3ccc(N(C)C)cc3)C[C@@]21C`, which Potency is on record?
**A.** Its Potency is “inactive”.

**Q.** With `O=[N+]([O-])C(CO)(CO)CO` as the compound, how does the Potency read?
**A.** The Potency was “inactive”.

**Q.** With `COCC(=O)O` as the compound, how does the Potency read?
**A.** The Potency was “inactive”.

**Q.** For `CC[Si](OC(C)=O)(OC(C)=O)OC(C)=O`, which Potency is on record?
**A.** Its Potency is “inactive”.

**Q.** For `CCCCCCOC(C)=O`, which Potency is on record?
**A.** The Potency was “inactive”.

**Q.** With `CCc1ccc(O)cc1` as the compound, how does the Potency read?
**A.** The Potency was “inactive”.

**Q.** For `O=C(c1ccc(O)cc1)c1ccc(O)cc1O`, which Potency is on record?
**A.** The Potency was “inactive”.

**Q.** With `CCc1ccccc1O` as the compound, how does the Potency read?
**A.** The Potency was “inactive”.

**Q.** With `O=[N+]([O-])c1cccc(Cl)c1` as the compound, how does the Potency read?
**A.** The Potency was “inactive”.

**Q.** With `CCCCC(CC)COC(C)=O` (stereo not given) as the compound, how does the Potency read?
**A.** Its Potency is “inactive”.

**Q.** With `OCC1CCCO1` (stereo not given) as the compound, how does the Potency read?
**A.** Its Potency is “inactive”.

**Q.** With `CN(C)c1ccc(C(=N)c2ccc(N(C)C)cc2)cc1` as the compound, how does the Potency read?
**A.** The Potency was 18.6 µM (active).

**Q.** Which Potency does the source give for `Cn1c([N+](=O)[O-])cnc1COC(N)=O` here?
**A.** The Potency was “inactive”.

**Q.** Which Potency does the source give for `C=C(C)C(=O)OCCCCCCCCCCCC` here?
**A.** Its Potency is “inactive”.

**Q.** With `C=C1C2CCC(C2)C1(C)C` (stereo not given) as the compound, how does the Potency read?
**A.** Its Potency is “inactive”.

**Q.** For `CC(C)(N=C=O)c1cccc(C(C)(C)N=C=O)c1`, which Potency is on record?
**A.** Its Potency is “inactive”.

**Q.** With `O=c1c(-c2ccc(O)cc2)coc2cc(O)ccc12` as the compound, how does the Potency read?
**A.** Its Potency is “inactive”.

**Q.** For `C=C(C)C(=O)OCC(CC)(COC(=O)C(=C)C)COC(=O)C(=C)C`, which Potency is on record?
**A.** Its Potency is “inactive”.

**Q.** With `CC(=O)Nc1ccc(C(=O)O)cc1` as the compound, how does the Potency read?
**A.** Its Potency is “inactive”.

**Q.** Which Potency does the source give for `CCC(C)C=O` (stereo not given) here?
**A.** The Potency was “inactive”.

**Q.** For `Oc1ccc2ccccc2c1N=Nc1ccccc1`, which Potency is on record?
**A.** Its Potency is 30.6 µM (active).

**Q.** For `OCC#CCO`, which Potency is on record?
**A.** The Potency was “inactive”.

**Q.** Which Potency does the source give for `CC(=O)[C@@]1(O)CC[C@H]2[C@@H]3CCC4=CC(=O)CC[C@]4(C)[C@H]3CC[C@@]21C` here?
**A.** The Potency was “inactive”.

**Q.** For `CC(=O)CCc1ccccc1`, which Potency is on record?
**A.** Its Potency is “inactive”.

**Q.** For `CCCCCCCCCCC=CC1CC(=O)OC1=O` (stereo not given), which Potency is on record?
**A.** The Potency was “inactive”.

**Q.** Which Potency does the source give for `Oc1c(Cl)cc(Cl)c(Cl)c1Cl` here?
**A.** Its Potency is “inactive”.

**Q.** Which Potency does the source give for `CC1=C(CC(=O)O)c2cc(F)ccc2/C1=C\c1ccc(S(C)=O)cc1` (stereo not given) here?
**A.** Its Potency is “inactive”.

**Q.** For `Nc1nc2ncc(CNc3ccc(C(=O)N[C@@H](CCC(=O)O)C(=O)O)cc3)nc2c(=O)[nH]1`, which Potency is on record?
**A.** The Potency was “inactive”.

**Q.** For `C[C@@H]1O[C@@H](OC[C@H]2O[C@@H](Oc3c(-c4ccc(O)c(O)c4)oc4cc(O)cc(O)c4c3=O)[C@H](O)[C@@H](O)[C@@H]2O)[C@H](O)[C@H](O)[C@H]1O`, which Potency is on record?
**A.** The Potency was “inactive”.

**Q.** With `O=S(=O)(O)CCS` as the compound, how does the Potency read?
**A.** Its Potency is “inactive”.

**Q.** With `Oc1ccc(OCc2ccccc2)cc1` as the compound, how does the Potency read?
**A.** The Potency was “inactive”.

**Q.** Which Potency does the source give for `CC1Cc2ccccc2N1NC(=O)c1ccc(Cl)c(S(N)(=O)=O)c1` (stereo not given) here?
**A.** Its Potency is “inactive”.

**Q.** Which Potency does the source give for `CCCCOCCOCCOC(=O)CCCCC(=O)OCCOCCOCCCC` here?
**A.** Its Potency is “inactive”.

**Q.** For `O=C1O[C@H](CO)[C@@H](O)[C@H](O)[C@H]1O`, which Potency is on record?
**A.** The Potency was “inactive”.

**Q.** Which Potency does the source give for `NS(=O)(=O)c1cc2c(cc1Cl)NC=NS2(=O)=O` here?
**A.** The Potency was “inactive”.

**Q.** For `c1ccc2ccccc2c1`, which Potency is on record?
**A.** Its Potency is “inactive”.

**Q.** With `Cc1ccc(N)c(S(=O)(=O)O)c1` as the compound, how does the Potency read?
**A.** The Potency was “inactive”.

Reference: PubChem BioAssay (Tox21)
